Screen size: about 310,000 compounds; about 2,200 (0.71%) showed an effect of 50% or more. The effect is printed as a negative number. Only a selection was taken, and strong results are over-represented in it overall.

The experiment deals with human ether-à-go-go-related gene (hERG) potassium channel (human, UniProt Q12809). Description: primary screen, population patch clamp on CHO cells stably expressing hERG; higher = less effect of the substance.
Chain of human ether-à-go-go-related gene (hERG) potassium channel (Q12809 whole entry, looked up): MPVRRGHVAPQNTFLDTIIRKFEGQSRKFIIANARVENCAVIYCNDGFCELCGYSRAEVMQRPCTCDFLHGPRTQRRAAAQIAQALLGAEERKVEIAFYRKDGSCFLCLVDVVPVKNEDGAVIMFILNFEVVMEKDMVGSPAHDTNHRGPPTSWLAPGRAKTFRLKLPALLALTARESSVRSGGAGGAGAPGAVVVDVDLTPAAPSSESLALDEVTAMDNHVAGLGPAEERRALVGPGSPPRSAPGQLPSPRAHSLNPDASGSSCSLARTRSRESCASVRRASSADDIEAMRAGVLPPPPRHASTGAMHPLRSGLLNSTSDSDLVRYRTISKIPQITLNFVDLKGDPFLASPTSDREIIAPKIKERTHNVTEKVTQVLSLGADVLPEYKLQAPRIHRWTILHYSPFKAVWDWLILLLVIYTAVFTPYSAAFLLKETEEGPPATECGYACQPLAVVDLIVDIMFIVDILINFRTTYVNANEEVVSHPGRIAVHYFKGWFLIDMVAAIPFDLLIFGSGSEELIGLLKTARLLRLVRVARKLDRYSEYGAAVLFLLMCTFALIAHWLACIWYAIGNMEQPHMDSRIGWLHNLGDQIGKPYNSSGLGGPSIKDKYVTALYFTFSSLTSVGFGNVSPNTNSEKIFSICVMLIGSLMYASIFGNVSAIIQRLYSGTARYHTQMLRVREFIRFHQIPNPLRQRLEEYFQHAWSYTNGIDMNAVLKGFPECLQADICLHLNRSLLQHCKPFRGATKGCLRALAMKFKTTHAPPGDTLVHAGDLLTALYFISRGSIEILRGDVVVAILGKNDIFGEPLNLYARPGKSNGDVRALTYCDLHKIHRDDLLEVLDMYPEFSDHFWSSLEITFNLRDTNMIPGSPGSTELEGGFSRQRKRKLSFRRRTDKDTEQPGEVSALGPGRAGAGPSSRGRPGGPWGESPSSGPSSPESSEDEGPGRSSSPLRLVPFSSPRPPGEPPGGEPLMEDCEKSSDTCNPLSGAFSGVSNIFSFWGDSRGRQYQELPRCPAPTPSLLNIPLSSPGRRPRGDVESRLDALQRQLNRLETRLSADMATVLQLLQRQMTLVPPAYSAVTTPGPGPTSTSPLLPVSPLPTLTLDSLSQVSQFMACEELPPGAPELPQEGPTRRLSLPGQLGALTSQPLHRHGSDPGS
As for `CCN(C(=O)c1cccs1)c1nc(-c2ccc(OC)cc2)cs1`, the “hERG current change (%, negative = inhibition) at 1uM” value came to 13.4%. The value for `COc1cc(Cl)c(CN2CCC(CO)(CCOc3ccccc3)CC2)cc1OC` was -85.1%; that for `CCCn1ncc(CN2CCC(n3nccc3NC(=O)c3ccccc3Cl)CC2)c1C` was -47.6%. For the molecule `Cc1cc(NC(=O)CCC(=O)N(c2cccnc2)C(C(=O)NC2CCCC2)c2ccccc2F)no1` (centres unmarked), the “hERG current change (%, negative = inhibition) at 1uM” value is given as 8.56%. The value for `Cc1ccc(C(=O)N/C(=C\c2cccs2)C(=O)N2CCCCCC2)cc1` was -19.3%; that for `O=S(=O)(c1ccccc1)N1CCC(O)(CN2CCN(c3ccccc3)CC2)CC1` was 14.8%. The value for `O=C(CN(Cc1ccccc1)S(=O)(=O)c1ccc(F)cc1)NCc1cccnc1` was -31.9%.

As for `COC(=O)C(CC(C)C)NC(=O)c1ccc([N+](=O)[O-])cc1` (centres unmarked), the “hERG current change (%, negative = inhibition) at 1uM” value came out at 0.193%. The value for `Cc1cccc(Cn2c(SCCN3CCCCC3)nc3c2c(=O)[nH]c(=O)n3C)c1` was -80.7%; that for `CC(C)=CCc1c(O)cc2c(c1O)C(=O)CC(c1ccccc1)O2` (centres unmarked) was 12.9%; that for `COc1cccc(Nc2nc(Nc3ccc(Cl)c(C(=O)O)c3)nc(C)c2[N+](=O)[O-])c1` was 9.52%.

Turning to `COc1ccc(S(=O)(=O)N2CCN(C/C=C/c3ccccc3)CC2)cc1NC(C)=O`, the “hERG current change (%, negative = inhibition) at 1uM” value was -54.2%.

Take `O=C(C1CC(=O)N(c2ccc(F)cc2)C1)N1CCN(c2ccccc2)CC1` (centres unmarked): the “hERG current change (%, negative = inhibition) at 1uM” value worked out at -13.6%. Then `COc1ccc(N2CCc3c(C)nc4c(OC)cc(OC)cc4c32)cc1`, with -52.7%; and `Br.CCCCn1c(=N)n(CC(=O)c2ccc(OC)cc2)c2ccccc21`, with -62.2%.

As to `CCOC(=O)C1(Cc2ccccc2)CCN(Cc2cccc(OC)c2O)CC1`, the “hERG current change (%, negative = inhibition) at 1uM” value is -31%. Consider `CCOc1ccccc1CNCCc1ccc2c(c1)OCO2.Cl`, for which the “hERG current change (%, negative = inhibition) at 1uM” value is 1.75%. The value for `C/C(CC(=O)Nc1cccc(Cl)c1Cl)=N\NC(=O)c1ccccc1C` was 8.35%; that for `COc1ccc(OC)c2c1nc1n2CCS1` was 4.74%; that for `CCC1Oc2nc(SC)nnc2-c2ccccc2N1C(=O)c1ccccc1` (centres unmarked) was 11.8%. The value for `CC(=O)Nc1ccc(Nc2c3c4c(cccc4n(C)c2=O)C(=O)c2ccccc2-3)cc1` was 10.6%; that for `C=C(C)c1cccc(C(C)(C)NC(=O)NC2CC(C)(C)NC(C)(C)C2)c1` was 7.67%; that for `CCOC(=O)Cc1[nH]nc2c1C(c1cc(OC)ccc1OC)C(C#N)=C(N)O2` (centres unmarked) was 14.9%. As to `CCOC(=O)N1CCN(Cc2nc(N)nc(Nc3ccc(OCC)cc3)n2)CC1`, the “hERG current change (%, negative = inhibition) at 1uM” value is -56%. Turning to `Cc1ccc(-c2nnn(CC(=O)NCCC3=CCCCC3)n2)cc1`, the “hERG current change (%, negative = inhibition) at 1uM” value is reported as 18.4%. The value for `CCCn1c(C)cc(/C=C(\C#N)C(=O)OCC(=O)N(C)c2c(N)n(Cc3ccccc3)c(=O)[nH]c2=O)c1C` was 11%; that for `Cc1ccc2cc(CNCCc3ccccc3C)c(=O)[nH]c2c1` was -42.9%. `CC(C)OCCCN1CN(S(=O)(=O)c2ccc(Cl)cc2)c2nc3ccccc3nc21`: the “hERG current change (%, negative = inhibition) at 1uM” value is given as 13.8%. Turning to `Cc1c(C(=O)OC2CCCCC2)sc2nc[nH]c(=O)c12`, the “hERG current change (%, negative = inhibition) at 1uM” value is reported as 16%.

As to `CC1CCCN(C(=O)Cn2nnc(-c3ccc(S(C)(=O)=O)cc3)n2)C1` (centres unmarked), the “hERG current change (%, negative = inhibition) at 1uM” value was 21.2%. The value for `Cc1cc(C)c2c(CN3CCN(C/C=C/c4ccccc4)CC3)cc(=O)oc2c1` was -41.5%; that for `Cc1nnc2ccc(-c3cccc(NC(=O)c4ccco4)c3)nn12` was 1.54%.

For the molecule `CCNc1nc(N2CCCC2)nc(N2CCCC2)n1`, the “hERG current change (%, negative = inhibition) at 1uM” value was found to be 0.687%. Take `CCCN1C2CCCC1CC(NC(=O)c1ccc(F)cc1)C2` (centres unmarked): the “hERG current change (%, negative = inhibition) at 1uM” value is -29.7%. Take `Cc1cccc(CN2CCN(Cc3cccc(-n4cccn4)c3)CC2CCO)n1` (centres unmarked): the “hERG current change (%, negative = inhibition) at 1uM” value is recorded as -13.6%. The value for `O=C(N/C(=C/c1cccs1)C(=O)N1CCCC1)c1ccccc1` was 14.4%; that for `COc1cc2c(cc1OC)C1Cc3ccc(OC)c(OC)c3C[N+]1([O-])CC2` (centres unmarked) was 14.1%; that for `C=CCn1c(SCC(=O)N2CCN(c3ccc(F)cc3)CC2)nnc1-c1cccs1` was -52.4%. On to `CCOc1ccc2nc(N3CCC(C(=O)N4CCN(C5CCCCC5)CC4)CC3)sc2c1`, for which the “hERG current change (%, negative = inhibition) at 1uM” value was determined as -8.64%.

As to `COC(=O)c1ccccc1NC(=O)CN1CCN(Cc2ccccc2)CC1`, the “hERG current change (%, negative = inhibition) at 1uM” value is -69.6%.

As for `COc1ccc(C(=O)NC2CC2)cc1OC1CCN(Cc2ccc(SC)cc2)CC1`, the “hERG current change (%, negative = inhibition) at 1uM” value is reported as -96.9%. The value for `COc1ccc(C(=O)NC(=S)N2CC(C)OC(C)C2)cc1OC` (centres unmarked) was 7.44%. Then `COc1ccc(C(=O)NC2CC2)cc1OC1CCN(Cc2ccc(F)c(F)c2)CC1`, with -70.2%; and `Cc1ccc(CN2CCN(Cc3c(C)nn(C(C)C)c3C)CC2CCO)o1` (centres unmarked), with 10.6%.

Take `CSc1ncc(Cl)c(C(=O)[O-])n1.[NH3+]CCc1ccccc1`: the “hERG current change (%, negative = inhibition) at 1uM” value was 0.119%. The value for `COc1ccc(C(=O)C2CCCN(Cc3c[nH]c4ccccc34)C2)c(OC)c1` (centres unmarked) was -58.8%; that for `OCCC1CN(Cc2ccn[nH]2)CCN1Cc1ccc(F)c(F)c1` (centres unmarked) was 8.07%.
